High-throughput results deposited in PubChem by National Center for Advancing Translational Sciences (NCATS).
TDP1 cell noCPT: qHTS for Inhibitors of human tyrosyl-DNA phosphodiesterase 1 (TDP1): qHTS in cells in absence of CPT. DT40 Tdp1-/- hTDP1 cells, no CPT, ATP luminescence, 48 h. Potency, µM (highest dose often 46.2 µM), for the others: at the top dose activity change, negative = growth inhibition, hits mostly inhibitors. actives 15% (n = 420,000). AID 686978, 2013; also: potency is read from the fitted curve at half-maximal effect; nearly all actives have a fitted effect of over 55% in size
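Chicken DT40 Tdp1-/- cells stably complemented with human TDP1 were seeded at 400 cells/well with DMSO in place of 20 nM camptothecin. After compound pinning, cells grew at least 48 hr at 37 °C; viability read by CellTiter-Glo luminescence.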
TDP1 cell CPT: DT40-hTDP1 cell growth loss with CPT | chicken DT40 Tdp1-/-;hTDP1 cells + 20 nM CPT, ATP luminescence, 48 h | Potency, µM (highest dose often 46.2 µM), inactives show at the highest dose activity change, negative = growth inhibition, hits mostly inhibitors | actives 12% (n = 420,000) | AID 686979; also: potency is read from the fitted curve at half-maximal effect; nearly all actives have a fitted effect of over 55% in size
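Chicken DT40 Tdp1-/- cells complemented with human TDP1, 400 cells/well, exposed to compounds plus 20 nM camptothecin for at least 48 h at 37 C; viability read as ATP content by CellTiter-Glo luminescence.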
HT1080 IDH1KD tx: HT-1080 IDH1 knockdown cell toxicity (counter line). HT-1080 IDH1 knockdown viability, ATP luminescence, 48 h. Potency, µM (series often up to 46.1 µM), without a hit: top-dose activity, negative = toxicity, most hits filed as cytotoxic. actives 2% (n = 360,000). AID 686971;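 also: potency is read from the fitted curve at half-maximal effect; 0% = DMSO wells and -100% = cell-free medium wells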
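% activity derives from luminescence (CellTiter-Glo), normalised to DMSO and no-cell wells. HT-1080-IDH1KD cells, 750/well, had 48 h compound exposure at 37 °C.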
12-LOX inh: blocks human arachidonate 12S-lipoxygenase | purified 12hLO, xylenol orange hydroperoxide absorbance | P18054 | actives 1.1% (n = 580,000) | Potency, µM (doses to about 108 µM), inactives show at the highest dose activity change, negative = inhibition, actives largely listed as inhibitors; also: potency is read from the fitted curve at half-maximal effect
Target sequence (P18054 whole entry, looked up): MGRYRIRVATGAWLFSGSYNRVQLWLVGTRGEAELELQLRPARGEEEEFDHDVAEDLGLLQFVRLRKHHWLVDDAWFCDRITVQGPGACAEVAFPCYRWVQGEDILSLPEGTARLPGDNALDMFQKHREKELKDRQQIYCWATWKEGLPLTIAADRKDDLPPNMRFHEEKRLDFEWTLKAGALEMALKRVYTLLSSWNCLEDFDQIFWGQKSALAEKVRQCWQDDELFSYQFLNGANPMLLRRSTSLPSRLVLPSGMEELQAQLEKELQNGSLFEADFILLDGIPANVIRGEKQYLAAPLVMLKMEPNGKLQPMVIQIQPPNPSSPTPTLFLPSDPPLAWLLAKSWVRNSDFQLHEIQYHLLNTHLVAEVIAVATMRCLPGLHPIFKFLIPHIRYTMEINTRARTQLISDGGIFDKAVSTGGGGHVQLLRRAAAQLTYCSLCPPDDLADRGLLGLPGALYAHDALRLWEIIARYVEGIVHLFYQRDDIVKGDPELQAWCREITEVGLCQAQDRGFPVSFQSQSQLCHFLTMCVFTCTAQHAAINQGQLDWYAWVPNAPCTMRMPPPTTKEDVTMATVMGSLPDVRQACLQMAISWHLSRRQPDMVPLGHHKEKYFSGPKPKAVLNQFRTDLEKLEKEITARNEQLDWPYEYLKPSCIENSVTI
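Hydroperoxide product was detected by ferrous iron/xylenol orange as the 573 to 405 nm absorbance ratio. Arachidonic acid at 40 uM (final) was turned over for 30 min at room temperature by 150 nM human 12hLO, pH 7.0 Hepes buffer, after 15 min compound preincubation.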
IL1B secr inh: blocks inflammasome-driven IL-1 beta release | THP-1 LPS/ATP IL-1B secretion, AlphaLISA, 16 h; stronger effect = lower value | activity change, % at 57.5 µM | actives 4.7% (n = 360,000) | AID 743279; in the data active = activity change below about -50%; inconclusive = mostly about -30% to -49%
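THP-1 cells pretreated 1 hr with compounds (up to 57.5 uM final), then stimulated with LPS (250 ng/mL final) plus ATP (1.25 mM final); secreted IL-1B measured by AlphaLISA after 16 hr, decreased signal indicating inhibition.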
HT1080NT lethal: kills 2HG-producing HT-1080-NT fibrosarcoma cells | HT-1080-NT fibrosarcoma viability, CellTiter-Glo ATP luminescence, 48 h | Potency, µM (titrated, usually from 46.1 µM), inactives show at the highest dose activity, negative = less viability, usual class: cytotoxic | actives 1.6% (n = 360,000);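 also: NT is the 2HG producing partner of a matched IDH1 knockdown line; potency is read from the fitted curve at half-maximal effect; 0% = DMSO-treated cells and -100% = media-only wells without cells; nearly all actives have a fitted effect of over 55% in size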
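HT-1080-NT; 750 cells/well; 5% FBS RPMI; 48 h compound, 37 degrees C; CellTiter-Glo luminescence; curve fitting and curve-class assignment.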
Active calls of the source: *; ? = inconclusive; . = no result given; [ ] = remark or other dose. The entries come from a sample that favours hits as a whole. Unless noted, calls follow the shape of the dose curve; as a rule, active = well fitted curve in the direction sought with a large enough effect; inconclusive = small, poorly fitted or top-dose-only effect, or another doubt; inactive = no such curve, though single readings can be large; an effect the other way counts as inactive or inconclusive. Unless noted, % is scaled to controls: 0 for no effect and ±100 for the full control effect.

SMILES | TDP1 cell noCPT | TDP1 cell CPT | HT1080 IDH1KD tx | 12-LOX inh | IL1B secr inh | HT1080NT lethal
Cc1occc1C(=O)N/N=C/c1ccc(Cl)c([N+](=O)[O-])c1 | ? | ? | -1% | 18% | -72* | -5%
O=C(CC1N=C2c3ccccc3N=C(SCc3ccc(Cl)cc3)N2C1=O)NCc1cccs1 (stereo not given) | -19% | -29% | . | -12% | . | .
CC(C)Oc1cc(O)c2c(=O)c(-c3ccc(O)cc3)coc2c1 | -27% | -6% | 1% | -10% | -8 | -5%
CCOC(=O)Cc1csc(NC(=O)c2cnc3sc(C)cn3c2=O)n1 | 21µM* | ? | 11% | -11% | 21 | 25%
O=[N+]([O-])c1cccc(COc2ccccc2CN2CCCCC2)c1 | ? | ? | -4% | 2% | -20 | 0%
O=C1COc2ccc(N3CCOCC3)nc2CN1CCOc1ccccc1 | . | . | . | -3%[176 µM] | . | .
O=C(/C=C/C=C/c1ccco1)c1ccc(N2CCOCC2)cc1 | . | . | . | 5µM* | . | .
COC1=NS(=O)(=O)c2ccccc21 | -3% | 3% | 18% | -19% | 15 | 25%
CS(=O)(=O)c1ccc(NC(=O)C2CCCN(C(=O)c3ccc(Cl)cc3)C2)cc1 (stereo not given) | ? | -27% | -5% | 1% | 22 | 8%
COc1ccc(OC)c(S(=O)(=O)Nc2ccc(O)c3ccccc23)c1 | 3.3µM* | 2.1µM* | ? | ? | 160 | 23µM*
CCOc1ccc(S(=O)(=O)Nc2ccc(-c3cn4ccc(C)nc4n3)cc2)cc1 | . | . | . | -2% | . | .
CC(c1nc2ccccc2[nH]1)n1c(=O)c(-c2ccco2)nc2ccccc21 (stereo not given) | 18µM* | 13µM* | -9% | 13µM* | ? | -18%
CC1C(=O)Nc2ccccc2N1C(=O)C1CC1 (stereo not given) | -4% | 0% | 2% | 21% | -13 | 12%
CCc1ccc(CNC(=O)CN2C(=O)c3cccnc3Oc3ccc(Cl)cc32)cc1 | 16µM* | ? | . | -22% | . | .
O=C(NCC(=O)N1CCN(S(=O)(=O)c2ccccc2F)CC1)c1ccc2c(c1)OCO2 | -28% | -2% | -2% | 0% | -9 | -3%
COC(=O)c1c(NC(=O)CN2CCCC(C)C2)c2c(C)cccc2n1C (stereo not given) | 6.5µM* | ? | -4% | 38% | -11 | -12%
CCN(CC)c1nc(C)nc2c1cnn2CCc1ccccc1 | 15µM* | ? | -16% | ? | ? | -2%
O=C(Nc1ccc(NC(=O)c2ccc([N+](=O)[O-])o2)cc1Cl)c1ccco1 | ? | ? | ? | 3% | . | -13%
CC(C)N1CCC(NC(=O)c2ccccc2C(=O)c2ccc(F)cc2)CC1 | . | . | . | 0% | . | .
Cc1cccc2cc3c(N)c(C(=O)N4CCc5ccccc54)sc3nc12 | 2.9µM* | 3.7µM* | ? | ? | 0 | -29%
COc1ccc(Br)cc1CNC(=O)CCCn1c(=O)c2cccn2c2cccnc21 | 18µM* | ? | . | ? | . | .
COc1ccccc1Nc1nc(-c2cc(C)ccc2C)cs1 | . | . | . | 10µM* | . | .
CCc1nc2c(OCc3ccccc3C)cccn2c1N(C)C(=O)c1ccco1 | ? | ? | -16% | -20% | -15 | -30%
O=C(CN1C(=O)/C(=C2\SC(=S)N(C3CCS(=O)(=O)C3)C2=O)c2ccccc21)Nc1ccc(F)cc1 (stereo not given) | ? | 6.5µM* | 3% | 98% | . | -2%
COc1cc(C(=O)ON=C2C(C)=CC(=O)C=C2C)cc(OC)c1OC | 1% | -13% | 4% | 5% | -4 | -2%
SMILES | TDP1 cell noCPT | TDP1 cell CPT | HT1080 IDH1KD tx | 12-LOX inh | IL1B secr inh | HT1080NT lethal
Cc1ccc(NC(=O)Cn2cnc3nc(N4CCOCC4)sc3c2=O)cc1C | . | . | . | -1% | . | .
CCNC(=O)N1C[C@@H]2OCC(=O)N(CC3CC3)[C@@H]2C1 | . | . | . | 44%[176 µM] | . | .
O/N=C1\CCCc2c1nc(-c1ccccc1F)n2O | -16% | 14% | 16% | ? | 9 | 16%
CCOC(=O)C1(CC2CC2)CCN(C(=O)c2cc(OC)nc3ccccc23)CC1 | ? | ? | 0% | 0% | -17 | 15%
CCC(=O)Nc1ccccc1N1CCN(c2ccc(F)cc2)CC1 | ? | 21µM* | 6% | -1% | -26 | -1%
O=C(Nc1ccc(Cl)c(Cl)c1)Nc1nnc(-c2ccncc2)s1 | 3.7µM* | 3.3µM* | ? | -14% | 24 | ?
CC(C)(C)OC(=O)[C@H](CCCCN)NC(=O)c1nc[nH]c1C(=O)N[C@@H](CCCCN)C(=O)OC(C)(C)C | 5% | 30% | 0% | 14% | 10 | -5%
C(=C\c1ccccn1)/c1ccccn1 | -16% | 4% | 21% | 3% | -6 | ?
Cc1ccc(-c2csc(-c3c[nH]c4ccccc34)n2)c(C)c1 | ? | ? | 18µM* | -26% | 14 | ?
CCn1c(=O)c(C(=O)NCc2ccccc2)c(O)c2ccccc21 | ? | -20% | -20% | 24% | 0 | -5%
COC(=O)C1=C(C)NC(=O)/C1=C\c1cc(C)n(-c2ccccc2)c1C | ? | ? | -12% | ? | ? | -13%
